# Test results as given in PubChem BioAssay AID1159580 (chemical genetic matrix, 2015).
# Hit rate of the full screen: of about 5,500 compounds, about 2,000 (36%) were called active. Not shown: some 18% with an inconclusive outcome. Some of the results follow. Values without a mark were called inactive. No stated cut-off is given here; in the data, active means normalized growth mostly below about 0.91 (no sharp cut-off); inconclusive means no clear call, values can overlap the other calls; inactive means mostly above about 0.92.
# Assay: chemical genetic growth profiling, strain panel (AID 1159580);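 further: tested at 20 µM; growth read once vehicle control cultures reached saturation at 30 °C; 1 = growth at the plate median or of vehicle wells; lower values mean less growth of the strain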
# Conditions: growth OD
# [1] = S. cerevisiae deletion strains, locus YDL101C, strain DUN1, active compounds read low
# [2] = S. cerevisiae deletion strains, locus YHR030C, strain SLT2, active compounds read low
# [3] = S. cerevisiae deletion strains, locus YAL013W, strain DEP1, active compounds read low
# [4] = S. cerevisiae deletion strains, locus YBR229C, strain ROT2, active compounds read low
# [5] = S. cerevisiae deletion strains, locus YDL134C, strain PPH21, active compounds read low
# [6] = S. cerevisiae deletion strains, locus YDR150W, strain NUM1, active compounds read low
# [7] = S. cerevisiae deletion strains, locus YEL061C, strain CIN8, active compounds read low
# [8] = S. cerevisiae deletion strains, locus YGR078C, strain PAC10, active compounds read low
# [9] = S. cerevisiae deletion strains, locus YHR087W, strain rtc3, active compounds read low
# [10] = S. cerevisiae deletion strains, locus YJL187C, strain SWE1, active compounds read low
# [11] = S. cerevisiae deletion strains, locus YJR043C, strain POL32, active compounds read low
# [12] = S. cerevisiae deletion strains, locus YJR075W, strain HOC1, active compounds read low
# [13] = S. cerevisiae deletion strains, locus YLR039C, strain RIC1, active compounds read low
# [14] = S. cerevisiae deletion strains, locus YLR058C, strain SHM2 (second series), active compounds read low
# [15] = S. cerevisiae deletion strains, locus YLR085C, strain ARP6, active compounds read low
# [16] = S. cerevisiae deletion strains, locus YLR262C, strain YPT6, active compounds read low
# [17] = S. cerevisiae deletion strains, locus YML094W, strain GIM5, active compounds read low
# [18] = S. cerevisiae deletion strains, locus YMR219W, strain ESC1, active compounds read low
# [19] = S. cerevisiae deletion strains, locus YMR263W, strain SAP30, active compounds read low
# [20] = S. cerevisiae deletion strains, locus YMR307W, strain GAS1, active compounds read low
# [21] = S. cerevisiae deletion strains, locus YNL153C, strain GIM3, active compounds read low
# [22] = S. cerevisiae deletion strains, locus YNL298W, strain CLA4 (second series), active compounds read low
# [23] = S. cerevisiae deletion strains, locus YNL322C, strain KRE1, active compounds read low
# [24] = S. cerevisiae deletion strains, locus YNR030W, strain Alg12, active compounds read low
# [25] = S. cerevisiae deletion strains, locus YPL055C, strain LGE1, active compounds read low
# [26] = S. cerevisiae deletion strains, locus YPL241C, strain CIN2, active compounds read low
# [27] = S. cerevisiae deletion strains, locus YPR135W, strain CTF4, active compounds read low
smiles,measurement,setting,value
O=S(=O)(Nc1ccccc1Sc1c(Cl)cncc1Cl)c1ccc(Cl)cc1,normalized growth,"S. cerevisiae deletion strains, locus YAR019C, strain CDC15, active compounds read low",0.981
same,normalized growth,"S. cerevisiae deletion strains, locus YBL105C, strain PKC1, active compounds read low",0.987
same,normalized growth,"S. cerevisiae deletion strains, locus YBR135W, strain CKS1, active compounds read low",0.985
same,normalized growth,"S. cerevisiae deletion strains, locus YBR136W, strain MEC1, active compounds read low",0.987
same,normalized growth,"S. cerevisiae deletion strains, locus YBR160W, strain CDC28, active compounds read low",0.988
same,normalized growth,"S. cerevisiae deletion strains, locus YDL017W, strain CDC7, active compounds read low",0.986
same,normalized growth,"S. cerevisiae deletion strains, locus YDL028C, strain MPS1, active compounds read low",0.995
same,normalized growth,[1],0.973
same,normalized growth,"S. cerevisiae deletion strains, locus YDL108W, strain KIN28, active compounds read low",0.985
same,normalized growth,"S. cerevisiae deletion strains, locus YDL132W, strain cdc53, active compounds read low",0.974
same,normalized growth,"S. cerevisiae deletion strains, locus YDL214C, strain PRR2, active compounds read low",1
same,normalized growth,"S. cerevisiae deletion strains, locus YDR052C, strain DBF4, active compounds read low",0.984
same,normalized growth,"S. cerevisiae deletion strains, locus YDR054C, strain cdc34, active compounds read low",0.974
same,normalized growth,"S. cerevisiae deletion strains, locus YDR226W, strain ADK1, active compounds read low",0.985
same,normalized growth,"S. cerevisiae deletion strains, locus YDR477W, strain SNF1, active compounds read low",0.99
same,normalized growth,"S. cerevisiae deletion strains, locus YER123W, strain YCK3, active compounds read low",1
same,normalized growth,"S. cerevisiae deletion strains, locus YER133W, strain GLC7, active compounds read low",1
same,normalized growth,"S. cerevisiae deletion strains, locus YFL009W, strain cdc4, active compounds read low",0.98
same,normalized growth,"S. cerevisiae deletion strains, locus YFL029C, strain CAK1, active compounds read low",0.985
same,normalized growth,"S. cerevisiae deletion strains, locus YFR003C, strain YPI1, active compounds read low",0.98
same,normalized growth,"S. cerevisiae deletion strains, locus YFR019W, strain FAB1, active compounds read low",0.998
same,normalized growth,"S. cerevisiae deletion strains, locus YFR028C, strain CDC14, active compounds read low",0.986
same,normalized growth,"S. cerevisiae deletion strains, locus YGR040W, strain KSS1, active compounds read low",0.993
same,normalized growth,"S. cerevisiae deletion strains, locus YGR052W, strain FMP48, active compounds read low",1.07
same,normalized growth,"S. cerevisiae deletion strains, locus YGR092W, strain DBF2, active compounds read low",0.988
same,normalized growth,[2],1.13
same,normalized growth,"S. cerevisiae deletion strains, locus YHR079C, strain IRE1, active compounds read low",1
same,normalized growth,"S. cerevisiae deletion strains, locus YHR082C, strain KSP1, active compounds read low",1.27
same,normalized growth,"S. cerevisiae deletion strains, locus YHR205W, strain SCH9, active compounds read low",0.981
same,normalized growth,"S. cerevisiae deletion strains, locus YIL147C, strain SLN1, active compounds read low",0.988
same,normalized growth,"S. cerevisiae deletion strains, locus YJL095W, strain BCK1, active compounds read low",0.974
same,normalized growth,"S. cerevisiae deletion strains, locus YJL128C, strain PBS2, active compounds read low",0.916
same,normalized growth,"S. cerevisiae deletion strains, locus YJL157C, strain FAR1, active compounds read low",0.997
same,normalized growth,"S. cerevisiae deletion strains, locus YJR016C, strain ILV3, active compounds read low",0.974
same,normalized growth,"S. cerevisiae deletion strains, locus YJR066W, strain TOR1 (second series), active compounds read low",1
same,normalized growth,"S. cerevisiae deletion strains, locus YJR066W, strain TOR1, active compounds read low",1.26
same,normalized growth,"S. cerevisiae deletion strains, locus YKL048C, strain ELM1, active compounds read low",0.955
same,normalized growth,"S. cerevisiae deletion strains, locus YKL067W, strain YNK1, active compounds read low",0.978
same,normalized growth,"S. cerevisiae deletion strains, locus YKL101W, strain HSL1, active compounds read low",0.958
same,normalized growth,"S. cerevisiae deletion strains, locus YKL193C, strain SDS22, active compounds read low",0.977
same,normalized growth,"S. cerevisiae deletion strains, locus YKL203C, strain TOR2, active compounds read low",1.06
same,normalized growth,"S. cerevisiae deletion strains, locus YLR113W, strain HOG1, active compounds read low",0.995
same,normalized growth,"S. cerevisiae deletion strains, locus YLR133W, strain CKI1, active compounds read low",0.979
same,normalized growth,"S. cerevisiae deletion strains, locus YLR403W, strain SFP1, active compounds read low",1
same,normalized growth,"S. cerevisiae deletion strains, locus YML070W, strain DAK1, active compounds read low",0.995
same,normalized growth,"S. cerevisiae deletion strains, locus YMR001C, strain CDC5, active compounds read low",0.984
same,normalized growth,"S. cerevisiae deletion strains, locus YMR205C, strain PFK2 (second series), active compounds read low",0.998
same,normalized growth,"S. cerevisiae deletion strains, locus YMR277W, strain FCP1, active compounds read low",0.978
same,normalized growth,"S. cerevisiae deletion strains, locus YNL006W, strain LST8, active compounds read low",0.982
same,normalized growth,"S. cerevisiae deletion strains, locus YNL020C, strain ARK1, active compounds read low",0.978
same,normalized growth,"S. cerevisiae deletion strains, locus YNL161W, strain CBK1, active compounds read low",0.98
same,normalized growth,"S. cerevisiae deletion strains, locus YNL183C, strain NPR1, active compounds read low",0.961
same,normalized growth,"S. cerevisiae deletion strains, locus YNL207W, strain RIO2, active compounds read low",0.985
same,normalized growth,"S. cerevisiae deletion strains, locus YNL222W, strain SSU72, active compounds read low",0.994
same,normalized growth,"S. cerevisiae deletion strains, locus YNL307C, strain MCK1 (second series), active compounds read low",0.978
same,normalized growth,"S. cerevisiae deletion strains, locus YOL078W, strain AVO1, active compounds read low",0.96
same,normalized growth,"S. cerevisiae deletion strains, locus YOL136C, strain PFK27, active compounds read low",1
same,normalized growth,"S. cerevisiae deletion strains, locus YOR061W, strain CKA2, active compounds read low",0.991
same,normalized growth,"S. cerevisiae deletion strains, locus YOR119C, strain RIO1, active compounds read low",1.01
same,normalized growth,"S. cerevisiae deletion strains, locus YOR231W, strain MKK1, active compounds read low",0.998
same,normalized growth,"S. cerevisiae deletion strains, locus YOR329C, strain SCD5, active compounds read low",0.989
same,normalized growth,"S. cerevisiae deletion strains, locus YPL031C, strain PHO85, active compounds read low",0.995
same,normalized growth,"S. cerevisiae deletion strains, locus YPL153C, strain RAD53, active compounds read low",0.994
same,normalized growth,"S. cerevisiae deletion strains, locus YPL204W, strain HRR25, active compounds read low",1
same,normalized growth,"S. cerevisiae deletion strains, locus YPL209C, strain IPL1, active compounds read low",0.99
same,normalized growth,"S. cerevisiae deletion strains, locus YPL256C, strain CLN2, active compounds read low",0.97
same,normalized growth,"S. cerevisiae deletion strains, locus YPR025C, strain CCL1, active compounds read low",0.992
same,normalized growth,"S. cerevisiae deletion strains, locus YPR106W, strain ISR1, active compounds read low",0.968
same,normalized growth,"S. cerevisiae deletion strains, locus YPR111W, strain DBF20, active compounds read low",0.959
same,normalized growth,"S. cerevisiae deletion strains, strain NNK1, active compounds read low",0.963
same,normalized growth,"S. cerevisiae deletion strains, strain TSCII, active compounds read low",0.985
COC(=O)c1cccnc1Sc1ccc(C)cc1,normalized growth,[3],0.947
same,normalized growth,[4],0.97
same,normalized growth,"S. cerevisiae deletion strains, locus YCL061C, strain MRC1, active compounds read low",0.968
same,normalized growth,[1],0.991
same,normalized growth,[5],0.958
same,normalized growth,[6],0.904
same,normalized growth,[7],0.956
same,normalized growth,[8],0.954
same,normalized growth,[2],0.432 (active)
same,normalized growth,[9],0.974
same,normalized growth,[10],0.967
same,normalized growth,[11],0.95
same,normalized growth,[12],0.989
same,normalized growth,[13],0.913
same,normalized growth,[14],0.966
same,normalized growth,[15],0.666 (active)
same,normalized growth,[16],0.961
same,normalized growth,[17],0.97
same,normalized growth,[18],0.958
same,normalized growth,[19],0.962
same,normalized growth,[20],0.686
same,normalized growth,"S. cerevisiae deletion strains, locus YNL128W, strain TEP1, active compounds read low",0.98
same,normalized growth,[21],0.991
same,normalized growth,[22],0.917
same,normalized growth,[23],0.965
same,normalized growth,[24],0.928
same,normalized growth,"S. cerevisiae deletion strains, locus YOL006C, strain TOP1, active compounds read low",0.684 (active)
same,normalized growth,[25],0.812
same,normalized growth,[26],0.769 (active)
same,normalized growth,[27],0.61 (active)
same,normalized growth,"S. cerevisiae strains, strain wild type, active compounds read low",0.965
CC(C)(C)c1ccc(Oc2ncccc2NC(=O)c2ccccc2C(F)(F)F)cc1,normalized growth,[3],0.986
same,normalized growth,[4],1.01
same,normalized growth,[1],1.02
same,normalized growth,[5],0.996
same,normalized growth,[6],1.06
same,normalized growth,[7],1
same,normalized growth,[8],0.992
same,normalized growth,[2],0.934
same,normalized growth,[9],1
same,normalized growth,[10],0.998
same,normalized growth,[11],0.948
same,normalized growth,[12],0.988
same,normalized growth,"S. cerevisiae deletion strains, locus YKL190W, strain CNB1, active compounds read low",1
same,normalized growth,[13],0.982
same,normalized growth,[14],0.986
same,normalized growth,[15],0.972
same,normalized growth,[16],0.967
same,normalized growth,[17],1.03
same,normalized growth,[18],0.999
same,normalized growth,[19],1.01
same,normalized growth,[20],0.876
same,normalized growth,[21],1
same,normalized growth,[22],0.987
same,normalized growth,[23],1
same,normalized growth,[24],0.993
same,normalized growth,[25],0.996
same,normalized growth,[26],0.987
same,normalized growth,[27],0.984
